Data taken from PubChem BioAssay AID1117290 (Broad Institute, 2014).
Entries with a potency or affinity are not part of this list. Values without a mark were called inactive. Activity calls are given as the source filed them.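 Rule for the calls: active = every replicate test called active, each showing a drop in signal with a fitted potency within twice the top tested dose; inconclusive = tests disagree, or fits are weak, flat midrange or poor; inactive = every test flat, rising or fitted past the limit.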

Experiment: lung carcinoma cell viability loss – CellTiter-Glo luminescence, dry powder, set 18, cytotoxicity control, dose response (AID 1117290)
Details: A549 viability, CellTiter-Glo ATP luminescence, 72 h; series mostly up to 26 µM; activity change, negative = cytotoxicity: at the top concentration

Row | SMILES | activity change, negative = cytotoxicity | outcome
1 | CC(=O)N1CCN(C(=O)C2(NC(=O)Nc3ccccc3C(F)(F)F)CCCCC2)CC1 | -1.43% | –
2 | CC(=O)N1CCN(C(=O)C2(NC(=O)NCCc3ccccc3)CCCCC2)CC1 | -20.8% | –
3 | COc1ccc(C(=O)Nc2cc(C(F)(F)F)ccc2N2CCOCC2)cc1S(=O)(=O)O | -6.57% | –
4 | COc1ccc(C2=NN(c3ccc(C(=O)O)cc3)C(c3ccc(OC)c(OC)c3)C2)cc1 (stereo unspecified) | -11.2% | –
5 | Cc1ccccc1S(=O)(=O)Nc1cc(C(F)(F)F)ccc1N1CCCCC1 | -9.98% | –
6 | CC(=O)N1CCN(C(=O)C2(NC(=O)Nc3ccc(C(F)(F)F)cc3)CCCC2)CC1 | -19.7% | –
7 | CC(=O)N1CCN(C(=O)C2(NC(=O)Nc3ccc(C)cc3)CC2)CC1 | -14.1% | –
8 | CC(=O)N1CCN(C(=O)[C@@H]2CCN2C(=O)Nc2ccc(C)cc2)CC1 | -11.2% | –
9 | COc1ccc(C(=O)O)cc1S(=O)(=O)N1CCN(c2ccc(C(F)(F)F)cc2N)CC1 | -5.61% | –
10 | Cc1ccc(NC(=O)NC2(C(=O)N3CCN(c4ccccc4)CC3)CCCCC2)cc1 | -10.4% | –
11 | CC(=O)N1CCN(C(=O)C2(NC(=O)Nc3ccc(F)cc3)CCCCC2)CC1 | -14.3% | –
12 | CC(=O)N1CCN(C(=O)C2(NC(=O)Nc3ccc(C(F)(F)F)cc3)CCCCC2)CC1 | -16% | –
13 | CC(=O)N1CCN(C(=O)C2(NC(=O)Nc3cccc(C(F)(F)F)c3)CCCCC2)CC1 | 1.59% | –
14 | COc1ccc(C(=O)O)cc1S(=O)(=O)Nc1ccc(N2CCCCC2)cc1C(F)(F)F | -6.22% | –
15 | CC(=O)N1CCN(C(=O)C2(NC(=O)Nc3cccc(F)c3)CCCCC2)CC1 | -10.3% | –
16 | COc1ccc(C(=O)O)cc1S(=O)(=O)Nc1cc(C(F)(F)F)ccc1N1CCCCC1 | – | inactive
